High-throughput results (PubChem)
This is a sample that favours compounds with a hit; in the whole collection about 5.8% have one here.
KB-3-1 cytotox = qHTS assay for MDR1-selective chemotherapeutics: Primary screen using the parental adenocarcinoma cell KB-3-1; KB-3-1 viability, CellTiter-Glo ATP luminescence, 72 h; hit rate 1.4% among 400,000; Potency, µM (top dose mostly 46.1 µM), hits mostly cytotoxic; note: % is set by controls: 0 for no effect and ±100 for the full control effect; nearly all actives have a fitted effect of over 60% in size
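Parental KB-3-1 viability, qHTS format: 72 h compound exposure, 37 °C; CellTiter-Glo; media-only wells and DMSO plates as controls; concentration-effect fits on corrected data.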
PINK1 modulator = A Quantitative High throughput Screen to Identify Chemical Modulators of PINK1 Expression; AID 624263, 2012; hit rate 0.2% among 410,000; PINK1 immunofluorescence, high-content cytometry, 24 h; Potency, µM (top dose mostly 76.6 µM), inactives show at the highest dose activation (PINK1 increase), hits mostly activators; active = well fitted activation curve with a large enough effect; inconclusive = small, poorly fitted or top-dose-only effect; cell line not stated here; note: % of control where 0% means no effect; nearly all actives have a fitted effect of over 65% in size
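Cells are seeded, rested 12 hours, then given compound at five concentrations or DMSO for 24 hours. After fixation, blocking and antibody staining, PINK1 amount and mitochondrial localization are scored; CCCP serves as control.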
12-LOX inh = Primary qHTS assay for inhibitors of human arachidonate 12S-lipoxygenase (ALOX12): Round 2; Polyunsaturated fatty acid lipoxygenase ALOX12 (Homo sapiens), P18054; purified 12hLO, xylenol orange hydroperoxide absorbance; Potency, µM (doses to about 108 µM), for the others: at the top dose activity change, negative = inhibition, usual class: inhibitors; hit rate 1.1% among 580,000; note: % is set by controls: 0 for no effect and ±100 for the full control effect
Target sequence (P18054 whole entry, looked up): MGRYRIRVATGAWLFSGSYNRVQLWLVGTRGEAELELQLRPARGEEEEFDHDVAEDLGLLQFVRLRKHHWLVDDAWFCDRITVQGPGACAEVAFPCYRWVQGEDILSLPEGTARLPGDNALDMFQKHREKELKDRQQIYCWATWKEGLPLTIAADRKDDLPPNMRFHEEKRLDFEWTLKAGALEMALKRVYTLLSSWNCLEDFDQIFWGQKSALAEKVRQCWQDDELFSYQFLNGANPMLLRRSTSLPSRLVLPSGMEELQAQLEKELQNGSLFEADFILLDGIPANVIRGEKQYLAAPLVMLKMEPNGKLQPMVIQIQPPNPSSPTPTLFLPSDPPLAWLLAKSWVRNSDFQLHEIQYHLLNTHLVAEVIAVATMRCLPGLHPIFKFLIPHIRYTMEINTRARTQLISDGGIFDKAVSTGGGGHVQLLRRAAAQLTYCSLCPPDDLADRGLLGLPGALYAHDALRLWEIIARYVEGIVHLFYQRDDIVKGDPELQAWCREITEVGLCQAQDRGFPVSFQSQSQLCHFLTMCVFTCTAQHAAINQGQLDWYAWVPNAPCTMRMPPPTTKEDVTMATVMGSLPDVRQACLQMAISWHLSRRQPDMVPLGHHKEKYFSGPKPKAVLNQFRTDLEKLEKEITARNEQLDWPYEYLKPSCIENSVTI
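Purified human 12hLO at 150 nM in 25 mM Hepes, 0.01% Triton X-100, pH 7.0, preincubated 15 min at room temperature with compound. Reaction started with 40 uM arachidonic acid, 30 min at room temperature. Hydroperoxide measured by Fe-xylenol orange, 573/405 nm absorbance ratio.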
SW480 rerep = A quantitative high throughput screen for small molecules that induce DNA re-replication in SW480 colon adenocarcinoma cells. SW480 DNA re-replication, Hoechst DNA content imaging, 48 h. Potency, µM (top dose mostly 46.1 µM), for inactives: top-dose re-replication activation, hits mostly activators. hit rate 1.8% among 340,000; note: % of control where 0% means no effect; nearly all actives have a fitted effect of over 55% in size
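Quantitative HTS format with DMSO vehicle controls; 48 hr drug incubation at 37 C, then 40 min Hoechst staining and scanning imager measurement at 405 nm excitation.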
KB-V1 MDR tox = qHTS assay for MDR1-selective chemotherapeutics: Primary screen using the drug-selected MDR subline cells KB-V1; KB-V1 MDR cells viability, CellTiter-Glo, 72 h; Potency, µM (series often up to 46.1 µM), hits mostly cytotoxic; hit rate 3.4% among 400,000; note: % is set by controls: 0 for no effect and ±100 for the full control effect; nearly all actives have a fitted effect of over 60% in size
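KB-V1 cells (P-gp-expressing MDR subline of KB-3-1) in phenol-red-free DMEM with 10% FBS were exposed to library compounds over a concentration series for 72 h at 37 degrees C. Viability read by CellTiter-Glo luminescence; concentration-effect curves fitted after normalization.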
MCF10A rereplic = A quantitative high throughput screen for small molecules that induce DNA re-replication in MCF 10a normal breast cells; MCF 10A DNA re-replication, Hoechst nuclear intensity, 48 h; Potency, µM (titrated, usually from 46.1 µM), inactives show at the top dose activity, positive = re-replication, actives largely listed as activators; hit rate 2.9% among 350,000; AID 624296, 2012; note: % of control where 0% means no effect; nearly all actives have a fitted effect of over 50% in size
Active calls of the source: *; i = inactive; ? = inconclusive; · = no result given; [ ] = another dose, or the depositor's remark. Unless noted, calls come from the whole dose curve; as a rule, active = well fitted curve in the direction sought with a large enough effect; inconclusive = small, poorly fitted or top-dose-only effect, or another doubt; inactive = no such curve, though single readings can be large; an effect the other way counts as inactive or inconclusive. Potency is the fitted concentration of half-maximal effect.

SMILES | KB-3-1 cytotox | PINK1 modulator | 12-LOX inh | SW480 rerep | KB-V1 MDR tox | MCF10A rereplic
O=C(CC1CCCCC1)NCC(=O)N1CCCCCCNC(=O)CC1c1ccccc1 (configuration not stated) | · | · | 14% | · | · | ·
Nc1cccnc1S(=O)(=O)c1ccccc1 | i | 1% | 62% | -1% | ? | 5%
C=CCN1C(=O)COc2ccc(NC(=O)c3cc(=O)c4cccc(C)c4o3)cc21 | · | · | -29% | · | · | ·
Cc1cccc(N2CCN(C(=O)CCNC(=O)Cn3ccc4ccccc4c3=O)CC2)c1C | i | -2% | -10% | 2% | 21µM* | 1%
Cc1ccc2c(c1)c1c(n2CC(O)CN2CCCCCC2)CCCC1 (configuration not stated) | i | -2% | -4% | ? | i | ?
CC(OC(=O)c1snc(C(=O)NC2CCCCC2)c1N)C(=O)NC1CCCCC1 (configuration not stated) | i | 24% | 7% | ? | ? | 21µM*
COc1ccc2nc(C)c(C(=O)NCCCC(N)=O)cc2c1 | · | · | 6% | · | · | ·
N#CC(CC(=O)c1ccc(Cl)cc1)c1ccccc1 (configuration not stated) | i | -2% | -21% | -3% | 16µM* | 1%
CCCC(C)NC(=O)c1ccc(CNC(=O)NC(C)C)cc1 (configuration not stated) | · | · | 4% | · | · | ·
O=C1CC(c2ccccc2)N(Cc2ccncc2)CCCN(C(=O)c2ccco2)CCN1 (configuration not stated) | · | · | 13% | · | · | ·
COc1ccc(Cl)cc1C(=O)N1CCC2(CC1)NC(=O)N(c1ccccc1)N2 | · | · | 1.8µM* | · | · | ·
COc1ccc(CCNC(=O)C2CC(=O)N(c3ccc(C)cc3)C2)cc1OC (configuration not stated) | i | 4% | 3% | 4% | i | -7%
O=C1NC(Cc2ccccc2)c2nc3ccc(Cl)cc3c(=O)n2-c2cc3ccccc3cc21 (configuration not stated) | ? | 9% | ? | · | i | ·
Cc1cc(N2CCOCC2)ccc1/C=C1\NC(=O)N(Cc2ccccc2F)C1=O | i | 19% | -3% | 7% | ? | 5.2µM*
O=C(Nc1ccc2c(c1)CCC2)c1cc(S(=O)(=O)Nc2ccc(F)cc2)c(Cl)cc1Cl | ? | ? | -6% | 13% | 18µM* | ?
CCCn1c(=O)[nH]c(=O)c2c1nc(-c1cccc(C)c1)n2CCN1CCOCC1 | · | · | -4% | · | · | ·
CCOc1cc(NC(=S)Nc2cccc(C)c2)c(OCC)cc1NC(=O)CC(C)C | i | 60%[38.3 µM] | ? | 21% | 3.3µM* | 11%
COc1cc(S(=O)(=O)N2CCN(c3ccccc3)CC2)ccc1Cl | i | -1% | 4%[57.4 µM] | 6% | 23µM* | 7%
O=C(O)c1ccc2c(c1)C(=O)N(c1cccc(C(=O)/C=C/c3ccccc3)c1)C2=O | i | 2% | -5% | 2% | i | 18µM*
CCOC(=O)C1CCCN(c2nc(C)nc3c2oc2ccccc23)C1 (configuration not stated) | i | 7%[38.3 µM] | ? | 29% | 8.2µM* | 57%
CN(C)c1ccc(C(=O)N2CCC(n3cc(-c4nc(-c5ccccc5)no4)nn3)CC2)cc1 | · | · | 12% | · | · | ·
COc1cc(/C=N/O)cc(I)c1OCC(=O)Nc1ccc(C)cc1 | · | · | -27% | · | · | ·
CCc1nc(N2CCCCC2C)c2oc3ccccc3c2n1 (configuration not stated) | ? | 21%[38.3 µM] | ? | ? | 7.3µM* | ?
CNC(=O)[C@@H]1C[C@H](Oc2ccccc2)CN1C(=O)Cn1nc(C(F)(F)F)cc1C | · | · | 33% | · | · | ·
Cc1ccc(S(=O)(=O)N/N=C2\C(=O)C3(C)CCC2C3(C)C)cc1 (configuration not stated) | i | 1% | ? | 1% | ? | -8%
SMILES | KB-3-1 cytotox | PINK1 modulator | 12-LOX inh | SW480 rerep | KB-V1 MDR tox | MCF10A rereplic
CCOC(=O)c1nc2ccccc2nc1N1CCN(c2cccc(C)c2C)CC1 | · | · | -14% | · | · | ·
COCc1ccc(C(=O)Nc2ccc(NC(C)=O)cc2C(F)(F)F)cc1 | · | · | -2% | · | · | ·
COC(=O)c1cccc(NC(=O)CCCOc2ccccc2)c1 | i | -1% | 0% | -1% | i | 5%
CC1(C)[C@H]2CC[C@@H](CNC(=O)c3cccc(Cl)c3)[C@@H]1C2 | · | · | -4%[176 µM] | · | · | ·
CC1CCN(c2ccc(NC(=O)C(Cc3ccccc3)NC(=O)c3cccs3)cc2)CC1 (configuration not stated) | · | · | -10% | · | · | ·
O=C(NC(=S)NCc1ccccc1)c1cccc(Cl)c1 | i | 0% | 28µM* | 3% | i | ?
Cc1cc(C(=O)N2CCC(C(N)=O)CC2)c(C)o1 | i | -2% | 245% | 16µM* | i | 10%
COc1ccc(C(=O)Nc2sc3c(c2C#N)CCN(C(C)=O)C3)cc1 | 8.2µM* | 10% | -7% | 23µM* | ? | 23µM*
COc1cc(/C=N/NC(=S)NC2CC3CCC2C3)ccc1O (configuration not stated) | i | 3% | ? | -11% | i | 9%
COc1ccc(NC(=O)N2CCCC(c3nc(-c4ccc(C(C)C)cc4)no3)C2)cc1 (configuration not stated) | ? | -1%[38.3 µM] | 2% | 8% | 8.2µM* | ?
CCOc1cc(CNCc2ccccc2)ccc1OCC(=O)NC1CCCCC1 | · | 5% | 8% | ? | · | 26%
O=C(Cn1nc2c(cc1=O)CCCC2)NC1CCCc2c1[nH]c1ccccc21 (configuration not stated) | · | · | 35µM* | · | · | ·
O=C(CSCc1ccccc1Br)NNC(=S)NCc1ccco1 | ? | -2% | 45µM* | 0% | ? | ?
Clc1cccc(Nc2nc(N3CCOCC3)nc(N3CCOCC3)n2)c1 | i | 1% | -21% | 51% | i | 15%
COc1ccc(S(=O)(=O)N2CCN(CCC(=O)Nc3ccc(F)cc3)CC2)cc1 | ? | -3% | -6% | ? | 5.2µM* | 8%
O=C(Nc1ccccc1)c1ccc(S(=O)(=O)NCc2cccnc2)cc1 | ? | 1% | -22% | -13% | 21µM* | 3%
COc1ccc(C[C@@H]2OC3(C=CC(=O)C=C3)O[C@H]2Cc2ccc(OC)cc2)cc1 | 2.3µM* | -1% | · | 0.92µM* | ? | 0.73µM*
O=C1N(CCCN2C(=O)C3(OCCO3)c3ccccc32)c2ccccc2C12OCCO2 | i | 9%[38.3 µM] | 0% | -10% | 12µM* | 5%
Clc1ccccc1CNCCN1CCCC1 | · | · | -8% | · | · | ·
